Experimental data taken from the supplement of paper PMC12669032.
Values without a mark were called inactive.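 Rule for the calls: active = AUC reduced over 20% with Padj below 0.05 in at least 2 of 3 replicates; inactive = otherwise.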

Legend:
Test in all cases: growth AUC relative to DMSO control (median of replicates) (fraction); higher = more growth (less inhibition), active = hit call of the paper
Settings in all cases: 20 µM; 24 h
[1] = system: Coprococcus comes
Method in brief: (§1)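 Hourly OD600 readings over 24 h tracked anaerobic gut bacterial monocultures grown at 37 °C in mGAM from OD600 0.05 with 20 µM compound (1% DMSO). After the minimum OD was set to 0, area under the growth curve was normalised to the plate median of solvent-only wells, or to row and column medians on the industrial chemical plate. Values are medians of three biological replicates grown on separate days.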

[2] = system: Escherichia coli ED1a
Method in brief: as §1

[3] = system: Escherichia coli IAI1
Method in brief: as §1

[4] = system: Eubacterium rectale
Method in brief: as §1

[5] = system: Fusobacterium nucleatum subsp. animalis
Method in brief: as §1

[6] = system: Lactobacillus gasseri
Method in brief: as §1

[7] = system: Lactobacillus paracasei
Method in brief: as §1

[8] = system: Odoribacter splanchnicus
Method in brief: as §1

[9] = system: Parabacteroides distasonis
Method in brief: as §1

[10] = system: Parabacteroides merdae
Method in brief: as §1

Structure (SMILES)	growth AUC [1]	growth AUC [2]	growth AUC [3]	growth AUC [4]	growth AUC [5]	growth AUC [6]	growth AUC [7]	growth AUC [8]	growth AUC [9]	growth AUC [10]
CN(C)S(=O)(=O)N(SC(F)(Cl)Cl)c1ccccc1	1.04	1.03	1.01	1.09	1.06	1.03	1.07	1.04	1.02	0.99
Oc1cc(Cl)cc(Cl)c1	1.02	1	1.02	1.08	1.1	1.08	0.957	1.03	0.997	0.973
CNC(=O)ON=C(C)C(C)SC (stereo not given)	0.972	1.03	1.02	1.12	1.07	0.89	0.803	0.91	0.943	0.915
CCOP(=S)(OCC)SCS(=O)(=O)CC	1.02	1.01	0.992	1.07	1.14	0.95	0.967	0.993	0.999	0.974
CC(C)(C)C(O)/C(=C/c1ccc(Cl)cc1Cl)n1cncn1 (mixture of isomers)	0.959	0.983	0.979	0.992	1	0.836	0.997	0.86	0.938	0.907
Nc1cc(Cl)cc(Cl)c1	1.01	1.03	1.06	1.04	1.13	0.944	1	0.893	1	1.04
O=C(Nc1ccccc1)Nc1cnns1	0.971	0.91	0.884	1	0.955	0.925	1.09	0.938	0.94	0.955
CCSCc1ccccc1OC(=O)NC	0.959	0.971	0.98	0.933	0.973	1.13	1.01	1.03	1.06	1.01
CCc1cccc(CC)c1N(COC)C(=O)CCl	0.976	0.96	0.975	0.993	1.05	0.948	1.01	1.04	0.993	0.978
O=c1oc2ccccc2c(O)c1C1CC(c2ccc(OCc3ccc(C(F)(F)F)cc3)cc2)Cc2ccccc21 (mixture of isomers)	0.858	1.03	1.04	0.431 (active)	1.02	0.484 (active)	0.631 (active)	0.989	0.031 (active)	0.251 (active)
O=C(O)c1nc(Cl)ccc1Cl	1.03	0.995	1.01	0.952	0.998	1.09	1.03	1.01	1.03	1.03
CCOC(=O)/C=C(C)/C=C/C[C@@H](C)CCCC(C)C	0.979	1	0.997	1.03	1.15	1.13	1.01	0.954	1.02	0.989
Clc1cc(Cl)nc(-c2ccccc2)n1	1.02	1.01	0.997	1.06	1.08	0.883	1	1.02	0.991	0.965
CCCOP(=S)(OCCC)SCC(=O)N1CCCCC1C (stereo not given)	0.943	0.985	1	1	1.08	0.891	1.02	1.01	0.676 (active)	0.955
CCCCN(CC)C(=O)SCCC	1.03	1.01	1.01	0.982	1.07	0.972	1.02	0.981	1.01	1.02
CCCC1COC(Cn2cncn2)(c2ccc(Cl)cc2Cl)O1 (stereo not given)	0.941	0.979	0.972	0.545 (active)	1	0.968	0.936	0.977	0.837	0.855
CCCCCCCCCCCCC1=C(OC(C)=O)C(=O)c2ccccc2C1=O	0.863	1	0.975	0.889	1.02	0.504 (active)	0.894	0.959	0.933	0.878
COP(=S)(OC)Oc1ccc(S(C)(=O)=O)c(C)c1	1.03	0.991	0.985	1	1.1	0.901	1.01	1.03	0.987	0.993
COP(=S)(OC)Oc1c(Cl)cc(C)cc1Cl	0.99	0.983	0.99	1	0.971	0.925	1.06	0.97	0.96	0.998
CC(C)N(C(=O)SCC(Cl)=C(Cl)Cl)C(C)C	0.981	0.977	0.977	1.08	1.01	0.948	1	0.944	0.872	0.947
O=c1c2cc(F)ccc2nc(-n2cncn2)n1-c1ccc(Cl)cc1Cl	0.999	0.987	0.99	0.963	0.976	1.05	0.634	0.977	1.02	0.93
O=C(O)COc1cc(Cl)c(Cl)cc1Cl	0.994	0.965	1.04	0.93	0.989	1.19	0.995	0.98	1	0.98
CNC(=O)N(C)c1nc2ccccc2s1	0.992	0.999	0.991	0.958	0.971	0.994	0.949	0.988	0.972	1.02
CC(=O)O.CCCCCCCCCCCCN=C(N)N	1.02	1.02	1.02	1.04	1.04	0.794	1.02	1.02	0.933	0.996
CCOP(=S)(OCC)Oc1cc(Cl)c(SC)cc1Cl	1.02	0.999	0.977	0.897	1.03	0.981	0.995	1.12	1.01	0.926
COP(=S)(OC)Oc1ccc(S(C)=O)c(C)c1 (stereo not given)	1.04	0.975	1.04	1.06	1.02	1.02	1.01	0.979	1.03	0.988
O=C(OC1CCCCC1)c1ccccc1C(=O)OC1CCCCC1	0.97	1	0.99	0.946	1.01	1.08	1.02	0.991	0.957	1
